In PubChem BioAssay AID2314 (National Center for Advancing Translational Sciences (NCATS), 2010):
Where “and” joins values, the source holds several entries; their conditions need not be identical. Equal entries are not always repeated. In all, about 300,000 compounds went through this assay and about 37,000 (12%) were called active. Many of the other results were omitted from the sample, so actives are more common in it than they were. A number with no mark means an inactive call. Rule as the data show it: active = max response mostly above about 13% (no sharp cut-off); inactive = mostly below about 14%.

assay: Cycloheximide Counterscreen for Small Molecule Inhibitors of Shiga Toxin; settings: cell reporter, cycloheximide protein synthesis inhibition counterscreen; stronger effect = higher value; also: read at 38.3 µM for the half of the compounds with a filed dose; 0% is about no effect

| Structure (SMILES) | max response |
| --- | --- |
| CCOC(=O)Cn1c(=O)n(Cc2ccc(OC)cc2)c(=O)c2cccnc21 | -5.57% |
| CC(CN1CCOCC1)OC(=O)c1ccc(Cl)cc1Cl (centres undefined) | 20.3% |
| O=[N+]([O-])c1cccc(/C([O-])=C(/C(=S)Nc2ccccc2F)[n+]2ccccc2)c1 | 44.3% (active) |
| Cc1cccc(NC(=O)CSc2nnc(-c3ccco3)o2)c1 | 5.5% |
| Cc1cc(C(=O)N/N=C\C(Br)=C\c2ccccc2)c(C)o1 | 32.4% (active) |
| COc1ccccc1CNS(=O)(=O)c1ccc(C)cc1 | 7.14% |
| Cc1cccc(NC(=S)N2CCCC(c3nc4ccccc4[nH]3)C2)c1 (centres undefined) | 2.24% |
| CN1CCN(S(=O)(=O)c2cccc(C(=O)Nc3cccc(S(N)(=O)=O)c3)c2)CC1 | 5.45% |
| Cc1ccc(S(=O)(=O)NC(=O)Nc2nc(-c3ccc(F)c(F)c3)cs2)cc1 | 19.2% (active) |
| COc1cc(N/C=C2\CC(=O)NC(C)=C2C#N)cc(OC)c1OC | -2.39% |
| O=C(N/N=C/c1cccc(O)c1)c1cc2c(ccc3ccccc32)o1 | 8.61% |
| CC1(C)C(C=C(Cl)Cl)C1C(=O)N(Cc1ccc(Cl)cc1)C1CCS(=O)(=O)C1 (centres undefined) | 3.61% |
| CCN(CC(=O)Nc1ccc(Cl)c(S(=O)(=O)N(C)C)c1)Cc1nc2ccccc2c(=O)[nH]1 | -3.17% |
| CCN(C(=O)COc1ccc(C(=O)c2ccccc2)cc1)c1ccccc1 | 8.19% |
| CCCn1nnnc1NCc1ccc(OC)cc1 | -1.31% |
| O=C(CSCc1c(F)cccc1Cl)NCC1CCCO1 (centres undefined) | 13.1% |
| O=S(=O)(O)c1nc2ccccc2n1Cc1ccc(Cl)cc1Cl | -2.23% |
| Cc1ccsc1/C=N/n1c(=S)[nH]nc(C)c1=O | -1.56% |
| COc1ccc(-c2csc(NC3OC(=O)c4ccccc43)n2)cc1 (centres undefined) | 20% (active) |
| COc1cc(Br)c(-c2sc(Nc3ccccc3)n[n+]2-c2ccccc2)cc1OC | 1.49% |
| O=C(Nc1cccc(-c2nc3ccccc3[nH]2)c1)c1ccc(C(=O)Nc2cccc(-c3nc4ccccc4[nH]3)c2)cc1 | 48.3% (active) |
| CSCCC(Nc1nc2ccccc2s1)C(=O)O (centres undefined) | -2.31% |
| CC(=O)c1sc(NC(=O)c2cccc3ccccc23)nc1C | 35.9% (active) |
| Cc1ccc(OCCOc2cccc(/C=N/NC(N)=O)c2)cc1 | 15.2% (active) |

| Structure (SMILES) | max response |
| --- | --- |
| O=C(Nc1ccc([N+](=O)[O-])cc1)OCCc1ccccn1 | 19% (active) |
| CCC(=O)Nc1ccc(-c2ccc(N3CCCCC3)nn2)cc1 | 42.9% (active) |
| Cc1ccnc(N2C(=O)c3ccc([N+](=O)[O-])cc3C2=O)c1 | -0.576% |
| O=C(Cc1ccccc1)Nc1ccc(NC(=O)c2cccnc2)cc1 | -2.68% |
| CCc1ccc(C(=O)COC(=O)c2ccco2)cc1 | 42.3% (active) |
| Cc1ccc(C2CN(C)CC2C(=O)c2ccc(F)cc2)cc1 (centres undefined) | -3.61% |
| COc1ccc(NC2CCCN(C(=O)c3ccncc3)C2)cc1 (centres undefined) | -1.48% |
| Cc1cc(C(=O)CSc2nc(N)cc(=O)[nH]2)c(C)n1CCc1ccc(Cl)cc1 | 4.99% |
| O=C(NCCCc1ccccc1)C(=O)c1c[nH]c2ccccc12 | 14.7% (active) |
| CCN1C(=NCCc2cccnc2)N[C@@H](c2ccccc2)[C@H](C(=O)OC)[C@H]1C | 3.2% and 1.95% |
| O=c1c([N+](=O)[O-])cccn1Cc1ccc(F)cc1Cl | -5.4% |
| O=C(Nc1ccnn1C1CCN(C/C=C/c2ccc(F)cc2)CC1)C1CCCC1 | -1.88% |
| CC(=O)N1CCSc2ccc(S(=O)(=O)N3CCC(C)CC3)cc21 | 11.3% |
| c1ccc(CSc2ncnc3c2sc2nc(N4CCOCC4)c4c(c23)CCCC4)cc1 | -3.72% |
| N=c1c2c(-c3ccccc3)c(-c3ccccc3)n(Cc3ccccc3)c2ncn1CCCO | -6.29% |
| CCOC(=O)C1CCCN(C(=O)COc2ccc(N(C)S(=O)(=O)c3ccc(C)cc3)cc2)C1 (centres undefined) | -3.78% |
| C=C(C)CNC(=S)Nc1ccc(S(=O)(=O)Nc2cnc3ccccc3n2)cc1 | -1.53% |
| C=C(C)C(=O)Nc1cccc(C(C)=O)c1 | -4.07% |
| O=C1C(=O)N(c2ccccc2)c2ccccc21 | -2.88% |
| Cc1ccc(C(=O)Nc2nnc(-c3ccncc3)s2)o1 | 0.697% |
| N#CC(C#N)=Cc1cc(O)c(O)c([N+](=O)[O-])c1 | 37% (active) |
| CC(=O)Nc1ccc(NC(=O)[C@@H](NC(=O)c2cccc(C)c2)C(C)C)cc1 | -5.14% |
| COc1ccccc1C1/C(=C(/O)c2ccc(C)cc2)C(=O)C(=O)N1Cc1ccco1 (centres undefined) | 3.34% |
| COc1ccc(C(=O)Nc2cccc(S(C)(=O)=O)c2)cc1 | -2.97% |

| Structure (SMILES) | max response |
| --- | --- |
| COc1ccc(Nc2nc(N)nc(CSC(=S)N3CCC(C)CC3)n2)cc1 | 47.2% (active) |
| COc1ccc(/C=C/C(=O)N2CCCC2)cc1OC | 5.12% |
| CN(Cc1ccccc1)C(=O)C(=O)c1cn(CC(=O)N2CCCC2)c2ccccc12 | -3.43% |
| CCOc1cc(NC(=S)NCCCN(C)C)c(OCC)cc1NC(=O)C1CC1 | -1% |
| Cc1ccc(CN2CCN(Cc3ccccc3-c3ccco3)CC2CCO)o1 (centres undefined) | -2.94% |
| CCCCCCOc1ccc(OC(=O)c2cccnc2)cc1 | 14.6% |
| Cc1ccc(C)c(CSc2nc(-c3ccco3)nc3c2c(=O)n(C)c(=O)n3C)c1 | -2.42% |
| O=C(Nc1ccccc1N1CCCCC1)c1ccc2nccnc2c1 | -1.32% |
| CC(=O)c1ccc(N2Cc3ccccc3C2)cc1 | 29.2% (active) |
| Cc1cc(OCCN2CCCC2)cc(C(C)C)c1 | -2.45% |
| O=C(COc1ccc2c(C(F)(F)F)cc(=O)oc2c1)Nc1ccc2c(c1)OCCO2 | 5.22% |
| C=CCn1c(=S)sc2c(=O)[nH]c(C)nc21 | 6.52% |
| COc1ccc(CNc2ncnc3ccccc23)cc1 | -4.12% |
| C=CCNC(=O)c1cc2nc(C3CC3)cc(C(F)F)n2n1 | 11.1% |
| CCCCCCOC(=O)NCC(O)c1ccccc1 (centres undefined) | 29.3% (active) |
| O=C(c1cnn2ccccc12)N1CCc2ccccc21 | 66.5% (active) |
| O=C(CS(=O)(=O)c1ccccc1)Nc1ccc(S(=O)(=O)Nc2ccccn2)cc1 | -1.21% |
| CCOC(=O)c1cccc(NC(=O)CN2C(=O)C3CC=CCC3C2=O)c1 (centres undefined) | -0.226% |
| O=C(Nn1cnc2ccccc2c1=O)c1ccc([N+](=O)[O-])cc1Cl | 3.29% |
| CCn1c(SCC(=O)NC2CC2)nnc1-c1ccccn1 | 7.07% |
| COc1ccc(NC(=O)CN2C(=O)COc3ccc(S(=O)(=O)N4CCOCC4)cc32)c(OC)c1 | -3.45% |
| O=C1NN(c2ccccc2)C(=O)/C1=C/c1ccc(-c2cccc(C(=O)O)c2)o1 | 21% |
| Cc1nc2ccc(NC(=S)N3CCC(C)CC3)cc2nc1C | 29.7% (active) |
| COC(=O)c1ccccc1NS(=O)(=O)c1ccc2[nH]c(=O)[nH]c2c1 | -1.95% |

| Structure (SMILES) | max response |
| --- | --- |
| Cc1cc(Nc2cccc(C)c2C)n2ncnc2n1 | -1.07% |
| CCn1cc(/C=C(\NC(=O)c2cc(OC)c(OC)c(OC)c2)C(=O)N2CCN(C)CC2)c2ccccc21 | -3.51% |
| CCCc1nc2c(c(=O)c3ccccc3n2C)c(=O)n1-c1cc(C)cc(C)c1 | -0.943% |
| COc1ccc(OCC(=O)N2CCOCC2)cc1 | 9.77% |
| COc1ccccc1C1CCN(c2ccc([N+](=O)[O-])cn2)CC1 | 4.09% |
| O=C(CC1N=C2c3ccccc3N=C(SCc3ccccc3Cl)N2C1=O)NCc1ccco1 (centres undefined) | 18% (active) |
| CCOC(=O)c1cc2c(nc1NC(=S)Nc1ccccc1)CC(C)(CC)OC2 (centres undefined) | -1.51% |
| CC1(C)CC(=O)C(C2c3ccccc3S(=O)(=O)c3ccccc32)C(=O)C1 | 7.14% |
| O=Cc1cn(-c2ccccc2)nc1-c1ccccn1 | 3.16% |
| O=C(O)c1ccccc1-c1ccccc1C(=O)Nc1ccccc1Br | -9.84% |
| C/C(N)=C(/C#N)C(=O)COC(=O)c1cc(-c2cccc(Br)c2)nc2ccccc12 | 0.776% |
| O=C(Cc1c[nH]c2ccccc12)N/N=C/c1cccc(F)c1 | 11.5% |
| O=C(COc1ccc(Cl)cc1)NCCSc1ccccc1 | -2.45% |
| O=C(NCCSc1ccccc1)c1ccco1 | 81.7% (active) |
| COC(=O)c1ccc(C(NC(=O)OCc2ccccc2)/C(F)=C/[C@@H](C)C(=O)O)cc1 (some centres undefined) | 6.37% |
| Cc1cccc(NC(=O)Cc2ccc(Br)cc2)n1 | 33.4% (active) |
| CCC(C)(C)C1CCC(=NNC(=O)c2ccc(Br)o2)CC1 (centres undefined) | 44.3% (active) |
| Cc1sc2ncn(CC(=O)NCCCC(=O)N3CCN(c4ccccc4F)CC3)c(=O)c2c1C | -3.83% |
| Cc1cccc(C(=O)NCCCN(C)CCCNC(=O)c2cccc(C)c2)c1 | -0.372% |
| Cc1ccc(NC(=O)NC2CCCCC2)cc1S(=O)(=O)N1CCOCC1 | -2.12% |
| CCCc1cc(C(=O)N2CCCC(CO)(CCCc3ccccc3)C2)n(C)n1 (centres undefined) | 9.31% |
| O=S(=O)(Cc1cc(Cl)nc(-c2cccnc2)n1)c1ccccc1 | -0.203% |
